# Source: PubChem BioAssay (Tox21)
# Unmarked numbers belong to inactive results. Inconclusive results are not listed. Where a call stands in place of a potency, no number is given. Activity calls are given as the source filed them. Unless noted, the call rests on the fitted dose curve; in most records, active means well fitted curve in the direction sought with a large enough effect in the repeat runs; inconclusive means weak or mixed curves; inactive means no such curve, though single readings can be large; an effect the other way counts as inactive or inconclusive.
# Tests used:
# [1] = qHTS RealTime-Glo MT Cell Viability Assay in HepG2 cells - 32 hour (AID 1224877); further: nearly all actives have a fitted effect of over 55% in size
# Summary of the method: (§1)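 Cells + NanoLuc/prosubstrate dispensed (600 cells/well) → 5 h at 37 C/5% CO2 → compounds in DMSO transferred → 40 h incubation at 37 C, luminescence read at 0, 8, 16, 24, 32, 40 h.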
# [2] = A CellTox Green Cytotoxicity Assay to monitor cytotoxicity in HepG2 cells - 24 hour (AID 1224878); further: nearly all actives have a fitted effect of over 45% in size
# Summary of the method: (§2)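 Read-out is fluorescence of a cyanine dye excluded from live cells that stains DNA of dead HepG2 cells, with signal proportional to cytotoxicity. Plates were read at 0, 8, 16, 24, 32 and 40 h after compound addition.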
# [3] = A CellTox Green Cytotoxicity Assay to monitor cytotoxicity in HepG2 cells - 40 hour (AID 1224879); further: nearly all actives have a fitted effect of over 40% in size; further: potency means the concentration at half of the fitted maximal effect
# Summary of the method: as §2
# [4] = qHTS RealTime-Glo MT Cell Viability Assay in HEK293 cells - 0 hour (AID 1224880); further: top concentration of the series differs between compounds; nearly all actives have a fitted effect of over 45% in size
# Summary of the method: (§3)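 Cells were seeded together with NanoLuc luciferase and a prosubstrate that viable cells reduce to a luciferase substrate. After a 5 h incubation at 37 C/5% CO2, compounds were added and luminescence was measured repeatedly during 40 h of treatment.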
# [5] = A CellTox Green Cytotoxicity Assay to monitor cytotoxicity in HEK293 cells - 32 hour (AID 1224881); further: nearly all actives have a fitted effect of over 40% in size
# Summary of the method: (§4)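 Nonlytic real-time cytotoxicity: HEK293 + CellTox Green reagent plated, 5 h preincubation, pintool compound addition (23 nL in DMSO), 37 C for 40 h, fluorescence measured at successive time points.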
# [6] = A CellTox Green Cytotoxicity Assay to monitor cytotoxicity in HepG2 cells - 0 hour (AID 1224882); further: nearly all actives have a fitted effect of over 35% in size
# Summary of the method: as §2
# [7] = A CellTox Green Cytotoxicity Assay to monitor cytotoxicity in HEK293 cells - 8 hour (AID 1224884); further: nearly all actives have a fitted effect of over 35% in size
# Summary of the method: as §4
# [8] = qHTS RealTime-Glo MT Cell Viability Assay in HepG2 cells - 16 hour (AID 1224885); further: nearly all actives have a fitted effect of over 50% in size
# Summary of the method: as §1
# [9] = qHTS RealTime-Glo MT Cell Viability Assay in HEK293 cells - 24 hour (AID 1224886); further: top concentration of the series differs between compounds; nearly all actives have a fitted effect of over 50% in size
# Summary of the method: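 Tox21 10K qHTS, HEK293, 600 cells/well, RealTime-Glo reagent co-dispensed with cells; 5 h preincubation, compound by pintool, 37 C, luminescence at 0–40 h.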
# [10] = qHTS RealTime-Glo MT Cell Viability Assay in HEK293 cells - 8 hour (AID 1224887); further: top concentration of the series differs between compounds; nearly all actives have a fitted effect of over 50% in size
# Summary of the method: as §3
# [11] = A CellTox Green Cytotoxicity Assay to monitor cytotoxicity in HEK293 cells - 16 hour (AID 1224888); further: nearly all actives have a fitted effect of over 35% in size
# Summary of the method: as §4
# [12] = qHTS RealTime-Glo MT Cell Viability Assay in HepG2 cells - 0 hour (AID 1224889); further: nearly all actives have a fitted effect of over 50% in size
# Summary of the method: as §1
# [13] = A CellTox Green Cytotoxicity Assay to monitor cytotoxicity in HepG2 cells - 8 hour (AID 1224890); further: nearly all actives have a fitted effect of over 45% in size
# Summary of the method: as §2
# [14] = molecular target: Estrogen receptor (Homo sapiens) (UniProt P03372); experiment: qHTS assay to identify small molecule antagonists of the estrogen receptor alpha (ER-alpha) signaling pathway using the BG1 cell line in the presence of 0.1 nM 17-beta-estradiol (AID 1259244); further: nearly all actives have a fitted effect of over 50% in size
# Summary of the method: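 Cells: VM7Luc4E2, endogenous ER-alpha, 4x ERE-luc stable. Pre-culture 5 d, phenol red-free, charcoal-stripped FBS. Plated 24 h, compound + E2 0.1 nM final, 22 h 37C/5% CO2. Readout ONE-Glo luminescence.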
# [15] = qHTS assay to identify small molecule HDAC inhibitors (AID 1259364); further: top concentration of the series differs between compounds; nearly all actives have a fitted effect of over 45% in size
# Summary of the method: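 Luminescence from a cell-permeant luminogenic class I/II HDAC substrate reports endogenous deacetylase activity in intact HCT-116 cells treated with compounds for 2 h.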
# [16] = A CellTox Green Cytotoxicity Assay to monitor cytotoxicity in HepG2 cells - 32 hour (AID 1224883); further: nearly all actives have a fitted effect of over 50% in size
# Summary of the method: as §2
# [17] = qHTS assay to identify small molecule antagonists of the estrogen receptor alpha (ER-alpha) signaling pathway using the BG1 cell line in the presence of 0.1 nM 17-beta-estradiol - cell viability counter screen (AID 1259241); further: nearly all actives have a fitted effect of over 40% in size
# Summary of the method: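 Viability in VM7Luc4E2 cells after 22 hr compound exposure under 0.1 nM 17beta-estradiol stimulation, by CellTiter-Fluor.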
# [18] = qHTS assay to identify small molecule antagonists of the androgen receptor (AR) signaling pathway using the MDA cell line in the presence of 0.5 nM R1881 - cell viability counter screen (AID 1259242); further: nearly all actives have a fitted effect of over 45% in size
# Summary of the method: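 Counter screen for cytotoxicity run in the same wells as the AR antagonist reporter screen: MDA-kb2 cells were treated 16 hr with test compounds and 0.5 nM R1881, then live-cell protease activity was measured by fluorescence.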
# [19] = molecular target: Androgen receptor (Homo sapiens) (UniProt P10275); experiment: qHTS assay to identify small molecule antagonists of the androgen receptor (AR) signaling pathway using the MDA cell line in the presence of 0.5 nM R1881 (AID 1259243); further: nearly all actives have a fitted effect of over 50% in size; further: potency means the concentration at half of the fitted maximal effect
# Summary of the method: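 Luciferase luminescence is the read-out: compounds are tested for suppressing 0.5 nM R1881-driven MMTV reporter activity in MDA-kb2 cells after 16 hr at 37C.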
# [20] = qHTS assay to identify small molecule phospholipidosis (PLD) inducers (AID 1259344; active means well fitted curve in the direction sought with a large enough effect; an effect the other way counts as inactive or inconclusive)
# Summary of the method: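 HepG2 cells on collagen I, attached 4 h at 37 C, were co-treated with compound and LipidTOX Red dye for 24 h at 37 C, then fixed with paraformaldehyde plus Hoechst 33342 and imaged by high-content microscopy for phospholipid accumulation.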
# Estrogen receptor (Homo sapiens), sequence (P03372 whole entry, looked up): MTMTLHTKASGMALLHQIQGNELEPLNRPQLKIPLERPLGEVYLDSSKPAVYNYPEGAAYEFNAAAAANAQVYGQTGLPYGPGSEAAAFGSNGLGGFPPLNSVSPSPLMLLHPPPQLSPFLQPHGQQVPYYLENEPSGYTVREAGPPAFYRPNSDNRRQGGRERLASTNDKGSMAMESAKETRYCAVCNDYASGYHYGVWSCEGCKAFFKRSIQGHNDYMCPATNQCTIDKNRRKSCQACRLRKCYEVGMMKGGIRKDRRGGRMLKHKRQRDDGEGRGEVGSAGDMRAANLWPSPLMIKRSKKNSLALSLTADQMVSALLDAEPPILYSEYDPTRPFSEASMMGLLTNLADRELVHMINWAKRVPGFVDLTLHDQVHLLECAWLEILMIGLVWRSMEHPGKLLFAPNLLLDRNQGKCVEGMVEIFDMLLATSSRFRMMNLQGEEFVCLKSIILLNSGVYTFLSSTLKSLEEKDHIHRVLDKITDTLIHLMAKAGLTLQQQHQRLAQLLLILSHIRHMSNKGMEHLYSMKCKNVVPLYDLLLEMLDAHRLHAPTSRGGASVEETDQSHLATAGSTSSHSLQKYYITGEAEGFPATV
# Androgen receptor (Homo sapiens), sequence (P10275 whole entry, looked up): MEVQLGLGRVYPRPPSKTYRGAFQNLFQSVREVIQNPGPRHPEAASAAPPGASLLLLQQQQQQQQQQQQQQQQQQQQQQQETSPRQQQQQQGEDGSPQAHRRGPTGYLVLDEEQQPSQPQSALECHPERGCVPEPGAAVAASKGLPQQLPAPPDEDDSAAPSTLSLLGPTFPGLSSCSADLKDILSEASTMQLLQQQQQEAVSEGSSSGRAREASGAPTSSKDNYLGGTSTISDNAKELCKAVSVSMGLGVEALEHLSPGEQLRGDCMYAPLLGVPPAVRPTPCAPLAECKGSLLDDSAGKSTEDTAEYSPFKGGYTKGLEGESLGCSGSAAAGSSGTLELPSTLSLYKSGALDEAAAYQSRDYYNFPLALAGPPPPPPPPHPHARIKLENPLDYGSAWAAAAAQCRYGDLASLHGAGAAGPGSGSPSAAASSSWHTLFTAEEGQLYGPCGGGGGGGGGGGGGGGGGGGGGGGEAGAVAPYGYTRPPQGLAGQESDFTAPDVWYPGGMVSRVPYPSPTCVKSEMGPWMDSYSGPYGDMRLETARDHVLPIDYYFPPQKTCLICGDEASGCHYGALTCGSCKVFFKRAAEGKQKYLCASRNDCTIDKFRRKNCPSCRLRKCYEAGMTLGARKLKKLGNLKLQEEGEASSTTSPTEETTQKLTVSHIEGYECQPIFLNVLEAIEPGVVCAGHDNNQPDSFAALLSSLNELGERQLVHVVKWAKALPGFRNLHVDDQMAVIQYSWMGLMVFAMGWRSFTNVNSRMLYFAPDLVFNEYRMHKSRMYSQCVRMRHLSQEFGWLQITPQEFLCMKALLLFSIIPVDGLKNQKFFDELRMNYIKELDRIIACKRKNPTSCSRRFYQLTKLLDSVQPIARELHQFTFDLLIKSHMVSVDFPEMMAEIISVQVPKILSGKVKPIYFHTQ
smiles,measurement,setting,value
NNC(=O)CCCCC(=O)NN,outcome,[1],inactive
same,Potency,[2],inactive
same,Potency,[3],inactive
same,Potency,[4],inactive
same,Potency,[5],inactive
same,Potency,[6],inactive
same,Potency,[7],inactive
same,outcome,[8],inactive
same,outcome,[9],inactive
same,outcome,[10],inactive
same,Potency,[11],inactive
same,Potency,[12],inactive
same,Potency,[13],inactive
same,outcome,[14],inactive
same,Potency,[15],inactive
CC1(C)CC(N)CC(C)(C)N1,outcome,[1],inactive
same,Potency,[2],inactive
same,Potency,[3],inactive
same,Potency,[5],inactive
same,Potency,[6],inactive
same,Potency,[16],inactive
same,Potency,[7],inactive
same,outcome,[8],inactive
same,outcome,[9],inactive
same,outcome,[10],inactive
same,Potency,[11],inactive
same,Potency,[12],inactive
same,Potency,[13],inactive
same,outcome,[17],inactive
same,outcome,[18],inactive
CC(C)(C)C(=O)CC(=O)C(C)(C)C,outcome,[1],inactive
same,Potency,[2],inactive
same,Potency,[3],inactive
same,Potency,[4],inactive
same,Potency,[5],inactive
same,Potency,[6],inactive
same,outcome,[8],inactive
same,outcome,[9],inactive
same,outcome,[10],inactive
same,Potency,[11],inactive
same,Potency,[12],inactive
same,Potency,[13],inactive
same,outcome,[18],inactive
same,outcome,[14],inactive
same,Potency,[15],inactive
O=C1CCCc2c(O)cccc21,outcome,[1],inactive
same,Potency,[2],inactive
same,Potency,[3],9.52 µM (active)
same,Potency,[4],inactive
same,Potency,[5],inactive
same,Potency,[6],inactive
same,outcome,[8],inactive
same,outcome,[10],inactive
same,Potency,[11],inactive
same,Potency,[12],inactive
same,Potency,[13],inactive
same,outcome,[17],inactive
same,Potency,[19],inactive
same,outcome,[14],inactive
same,Potency,[15],inactive
O=C1CC2(CCCC2)CC(=O)N1CCNCC1COc2ccccc2O1 (centres undefined),outcome,[1],inactive
same,Potency,[2],inactive
same,Potency,[3],inactive
same,Potency,[5],inactive
same,Potency,[6],inactive
same,Potency,[7],inactive
same,outcome,[8],inactive
same,outcome,[10],inactive
same,Potency,[11],inactive
same,Potency,[12],inactive
same,Potency,[13],inactive
same,outcome,[17],inactive
same,Potency,[20],inactive
same,Potency,[15],inactive
N=C(N)N1CCc2ccccc2C1,"activity change, negative = cytotoxic",[1],0.278% [at 6.97 µM]
same,cytotoxicity,[2],-11.7% [at 6.97 µM]
same,cytotoxicity increase,[3],-14.4% [at 6.97 µM]
same,"activity change, negative = cytotoxicity",[4],-0.804% [at 6.97 µM]
same,cytotoxicity increase,[5],-11.6% [at 6.97 µM]
same,cytotoxicity increase,[16],-12.5% [at 6.97 µM]
same,cytotoxicity increase,[7],-15.6% [at 6.97 µM]
same,"activity change, negative = cytotoxic",[8],0.556% [at 6.97 µM]
same,"activity change, negative = cytotoxicity",[9],2.27% [at 6.97 µM]
same,"activity change, negative = cytotoxicity",[10],2.38% [at 6.97 µM]
same,activity change,[11],"-13.7% [at 6.97 µM, active compounds read high]"
same,"activity change, negative = cytotoxicity",[12],-7.09% [at 6.97 µM]
same,cytotoxicity increase,[13],-13.8% [at 6.97 µM]
same,"activity change, negative = cytotoxicity",[17],9.23% [at 8.39 µM]
same,"viability change, negative = cytotoxic",[18],-5.28% [at 8.39 µM]
same,Potency,[20],inactive
same,"activity change, negative = inhibition",[15],3.09% [at 8.39 µM]
C/C(Cl)=C/CCl,outcome,[1],inactive
same,Potency,[2],inactive
same,Potency,[3],inactive
same,Potency,[4],inactive
same,Potency,[5],inactive
same,Potency,[6],inactive
same,outcome,[8],inactive
same,outcome,[10],inactive
same,Potency,[11],inactive
same,Potency,[12],inactive
same,Potency,[13],inactive
same,outcome,[17],inactive
same,outcome,[18],inactive
same,Potency,[19],inactive
same,outcome,[14],inactive
CCCC(=O)CC,outcome,[1],inactive
same,Potency,[2],inactive
same,Potency,[3],inactive
same,Potency,[4],inactive
same,Potency,[5],inactive
same,Potency,[6],inactive
same,Potency,[7],inactive
same,outcome,[8],inactive
same,outcome,[9],inactive
same,outcome,[10],inactive
same,Potency,[11],inactive
same,Potency,[12],inactive
same,Potency,[13],inactive
same,outcome,[17],inactive
same,outcome,[14],inactive
same,Potency,[15],inactive
CN(C)CCCN(C)C,"activity change, negative = cytotoxic",[1],0.21% [at 6.97 µM]
same,cytotoxicity,[2],-15.5% [at 6.97 µM]
same,"activity change, negative = cytotoxicity",[4],-1.25% [at 6.97 µM]
same,cytotoxicity increase,[5],-0.385% [at 6.97 µM]
same,cytotoxicity,[6],-10.6% [at 6.97 µM]
same,"activity change, negative = cytotoxic",[8],0.141% [at 6.97 µM]
same,"activity change, negative = cytotoxicity",[9],3.07% [at 6.97 µM]
same,"activity change, negative = cytotoxicity",[10],-0.912% [at 6.97 µM]
same,activity change,[11],"-1.52% [at 6.97 µM, active compounds read high]"
same,"activity change, negative = cytotoxicity",[12],-4.9% [at 6.97 µM]
same,cytotoxicity increase,[13],-9.61% [at 6.97 µM]
same,"viability change, negative = cytotoxic",[18],2.3% [at 8.39 µM]
same,"activity change, negative = inhibition",[14],-10.8% [at 8.39 µM]
same,"activity change, negative = inhibition",[15],2.55% [at 8.39 µM]
CN(C)CCc1c[nH]c2ccc(CS(=O)(=O)N3CCCC3)cc12,outcome,[1],inactive
same,Potency,[2],inactive
same,Potency,[3],inactive
same,Potency,[4],inactive
same,Potency,[5],inactive
same,Potency,[6],inactive
same,Potency,[7],inactive
same,outcome,[8],inactive
same,outcome,[9],inactive
same,outcome,[10],inactive
same,Potency,[11],inactive
same,Potency,[12],inactive
same,Potency,[13],inactive
same,outcome,[18],inactive
same,outcome,[14],inactive
same,Potency,[20],inactive
same,Potency,[15],inactive
CCNC(=O)C(C)OC(=O)Nc1ccccc1 (centres undefined),outcome,[1],inactive
same,Potency,[2],inactive
same,Potency,[3],inactive
same,Potency,[4],inactive
same,Potency,[5],inactive
same,Potency,[6],inactive
same,Potency,[7],inactive
same,outcome,[8],inactive
same,outcome,[9],inactive
same,outcome,[10],inactive
same,Potency,[11],inactive
same,Potency,[12],inactive
same,Potency,[13],inactive
same,outcome,[18],inactive
same,outcome,[14],inactive
same,Potency,[15],inactive
CC(=O)O[C@@H]1CC2C3CCc4cc(OC(=O)c5ccccc5)ccc4C3CCC2(C)[C@H]1OC(C)=O (some centres undefined),Potency,[2],inactive
same,Potency,[3],inactive
same,Potency,[4],inactive
same,Potency,[5],inactive
same,Potency,[6],inactive
same,Potency,[16],inactive
same,Potency,[7],inactive
same,outcome,[8],inactive
same,outcome,[9],inactive
same,outcome,[10],inactive
same,Potency,[11],inactive
same,Potency,[12],inactive
same,Potency,[13],inactive
same,outcome,[17],inactive
same,outcome,[18],inactive
same,Potency,[19],10.6 µM (active)
same,outcome,[14],inactive
same,Potency,[15],inactive
CCCCS,outcome,[1],inactive
same,Potency,[2],inactive
same,Potency,[3],inactive
same,Potency,[4],inactive
same,Potency,[6],inactive
same,Potency,[16],inactive
same,Potency,[7],inactive
same,outcome,[8],inactive
same,outcome,[9],inactive
same,outcome,[10],inactive
same,Potency,[12],inactive
same,Potency,[13],inactive
same,outcome,[17],inactive
same,outcome,[18],inactive
same,outcome,[14],inactive
same,Potency,[15],inactive
c1cc2ccc3ccc4ccc5cccc6c(c1)c2c3c4c56,"activity change, negative = cytotoxic",[1],-3.43% [at 2.72 µM]
same,cytotoxicity,[2],-19.8% [at 2.72 µM]
same,cytotoxicity increase,[3],-16.7% [at 2.72 µM]
same,"activity change, negative = cytotoxicity",[4],-3.02% [at 2.72 µM]
same,cytotoxicity increase,[5],-14.8% [at 2.72 µM]
same,cytotoxicity,[6],-21.2% [at 2.72 µM]
same,cytotoxicity increase,[7],-10.4% [at 2.72 µM]
same,"activity change, negative = cytotoxic",[8],0.567% [at 2.72 µM]
same,"activity change, negative = cytotoxicity",[9],0.461% [at 2.72 µM]
same,"activity change, negative = cytotoxicity",[10],-6.75% [at 2.72 µM]
same,activity change,[11],"-11.1% [at 2.72 µM, active compounds read high]"
same,"activity change, negative = cytotoxicity",[12],3.24% [at 2.72 µM]
same,cytotoxicity increase,[13],-16.5% [at 2.72 µM]
same,"activity change, negative = cytotoxicity",[17],10.7% [at 3.27 µM]
same,"viability change, negative = cytotoxic",[18],1.62% [at 3.26 µM]
same,"activity change, negative = inhibition",[15],-0.743% [at 3.27 µM]
